Measured values as given in PubChem BioAssay (Tox21).
Records with an inconclusive call do not appear. Entries that show only a call come without a potency. More than one record can exist for a structure, and the calls need not agree. Active and inactive are the calls of the source. The call rests on the fitted dose curve.

Biological target: Acetylcholinesterase (Homo sapiens) (UniProt P22303)
Assay: Acetylcholinesterase (AChE) small molecule antagonists: fluorescence cell-based qHTS assay (AID 1347398); further: nearly all actives have a fitted effect of over 50% in size
Conditions: SH-SY5Y cells; Potency: AChE activity; outcome: AChE activity; series mostly up to 115 µM
From the text: National Center for Advancing Translational Sciences [NCATS]
Division of Preclinical Innovation [DPI]
U.S. Environmental Protection Agency [EPA]
National Institutes of Environmental Health Sciences [NIEHS]
National Toxicology Program [NTP]
U.S. Food and Drug Administration [FDA]
Acetylcholinesterase (AChE) is the primary cholinesterase in the body that hydrolyzes a key neurotransmitter, acetylcholine. Inhibition of AChE activity can lead to neurotoxicity. Known inhibitors of AChE include organophosphorous pesticides (OP), chemical warfare agents, drugs, and various phytochemicals.
A homogenous cell-based assay using Amplitetrade mark Fluorimetric Acetylcholinesterase Assay Kit *Green Fluorescence* (AAT Bioquest, Sunnyvale, CA) was used to evaluate the chemicals in the Tox21 10K library that inhibit AChE activity. The assay uses Thiolite Green to quantify the thiocholine produced from the hydrolysis of acetylthiocholine by AChE from the SH-SY5Y cells. AChE can hydrolyze acetylthiocholine to create thiocholine. Thiolite Green is fluorescent when reacting with thiocholine. It has spectral properties similar to those of fluorescein. The fluorescence intensity of Thiolite Green is used to measure AChE activity. Its signal can be easily read by a fluorescence microplate reader at Ex/Em = 490/520 nm.
Tox21 Assay Protocol Summary:
For cell-based AChE assay, 2,000 SH-SY5Y cells in 4 uL/well were dispensed into black, clear-bottom 1536-well plates using a Multidrop Combi (Thermo Scientific) dispenser. The assay plates were incubated overnight at 37 C to allow cells to attach to the wells, followed by the transfer of 23 nL compound or DMSO (vehicle control) by a Pintool station (Wako Automation, CA). The plates were incubated for 30 min at 37 C and 5% CO2, followed by the addition of 4 uL of detection cocktail solution (ThioliteGreen, acetylthiocholine) into each well using Flying Reagent Dispenser (Beckman Coulter, CA) and then following 40 min incubation at room temperature. Fluorescent intensity (Ex/Em = 490/520 nm) was measured using an Envision plate reader (PerkinElmer, MA).
Potency means the concentration at half of the fitted maximal effect.

Acetylcholinesterase (Homo sapiens), sequence (P22303 whole entry, looked up): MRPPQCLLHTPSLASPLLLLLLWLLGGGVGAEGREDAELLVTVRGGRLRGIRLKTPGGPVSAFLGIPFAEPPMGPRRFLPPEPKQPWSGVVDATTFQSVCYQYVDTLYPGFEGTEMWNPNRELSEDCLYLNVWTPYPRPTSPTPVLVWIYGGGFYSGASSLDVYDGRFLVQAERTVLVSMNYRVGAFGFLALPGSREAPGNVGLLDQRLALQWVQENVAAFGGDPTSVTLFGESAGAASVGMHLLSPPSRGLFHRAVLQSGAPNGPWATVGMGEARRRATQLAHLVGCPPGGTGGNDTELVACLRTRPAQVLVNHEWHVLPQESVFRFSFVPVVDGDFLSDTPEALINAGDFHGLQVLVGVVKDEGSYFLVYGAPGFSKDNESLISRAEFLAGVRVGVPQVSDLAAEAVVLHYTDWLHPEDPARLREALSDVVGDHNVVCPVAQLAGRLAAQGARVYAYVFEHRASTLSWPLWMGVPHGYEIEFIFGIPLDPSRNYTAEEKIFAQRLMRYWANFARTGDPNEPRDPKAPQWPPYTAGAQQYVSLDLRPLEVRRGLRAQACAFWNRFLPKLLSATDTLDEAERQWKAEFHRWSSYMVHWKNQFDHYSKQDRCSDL

Compound	Potency	activity change, negative = inhibition	outcome
CC(C)NCC(O)c1cc(O)cc(O)c1 (stereo not given)	inactive		
CC(=O)CCc1ccc(OC(C)=O)cc1	inactive		
CCCCCCC(C)OC(=O)COc1nc(F)c(Cl)c(N)c1Cl (stereo not given)	inactive		
CCCCCCCOC(=O)c1ccc(O)cc1	inactive		
CCCCCCCCC1CO1 (stereo not given)	inactive		
c1ccc2c(c1)ccc1ncccc12	inactive		
COc1cc(C)ccc1O	inactive		
CCOc1ccc2c(c1)C(C)=CC(C)(C)N2	inactive		
CCC(=O)CC(C)CC (stereo not given)		1.06% [at 0.439 µM] (inactive)	
CC1=NN(c2ccc(S(=O)(=O)O)cc2)C(=O)C1	inactive		
CC[C@H](C)C(=O)O[C@H]1C[C@H](O)C=C2C=C[C@H](C)[C@H](CC[C@@H](O)C[C@@H](O)CC(=O)O)[C@H]21	inactive		
CCCCCCCCCCCCCCCCCC(=O)OCC(CC)CCCC (stereo not given)	inactive		
c1ccc2sc(SN3CCOCC3)nc2c1	inactive		
CCCCCN(CCCOC)C(=O)C(CCC(=O)O)NC(=O)c1ccc(Cl)c(Cl)c1 (stereo not given)	inactive		
CC(=O)O[C@]1(C(C)=O)CC[C@H]2[C@@H]3C[C@H](C)C4=CC(=O)CC[C@]4(C)[C@H]3CC[C@@]21C	inactive		
Cc1ccc(C(=O)Nc2ccc(S(=O)(=O)O)c3cc(S(=O)(=O)O)cc(S(=O)(=O)O)c23)cc1NC(=O)c1cccc(NC(=O)Nc2cccc(C(=O)Nc3cc(C(=O)Nc4ccc(S(=O)(=O)O)c5cc(S(=O)(=O)O)cc(S(=O)(=O)O)c45)ccc3C)c2)c1	inactive		
O=C(O)c1cc(O)c2c(c1)C(=O)c1cccc(O)c1C2=O	inactive		
CC(=O)CC(=O)c1ccccc1	inactive		
CC1=CC[C@H]2C[C@@H]1C2(C)C	32 µM (active) and inactive		
CCn1nc(C)c2c1C(=O)NCC(c1ccc(O)cc1)=N2	inactive		

Compound	Potency	activity change, negative = inhibition	outcome
Cn1cnc2c(F)c(Nc3ccc(Br)cc3Cl)c(C(=O)NOCCO)cc21	inactive		
COCC(C)OC(C)=O (stereo not given)	inactive		
NCCc1ccc(O)c(O)c1			inactive
CCOC(=O)c1ccc(C)cc1	inactive		
O=C(/C=C/C=C/c1ccc2c(c1)OCO2)N1CCCCC1	inactive		
CCC(C)(O)CCC=C(C)C (stereo not given)	inactive		
O=C(Cl)c1c(Cl)cccc1Cl	40.4 µM (active)		
C=CC(=O)OCC(CO)(COCC(COC(=O)C=C)(COC(=O)C=C)COC(=O)C=C)COC(=O)C=C	inactive		
CCn1cc(C(=O)O)c(=O)c2cnc(N3CCNCC3)nc21	inactive		
CC(=O)/C=C/c1ccco1	inactive		
C=C(C)C(=O)OCCOC1CC2CC1C1C=CCC21 (stereo not given)	inactive		
CC1CCCC(=O)C1=O (stereo not given)	inactive		
Cc1ccc([N+](=O)[O-])c(C)c1	inactive		
COC(C)(C)OC	inactive		
C#Cc1cccc(Nc2ncnc3cc(OCCOC)c(OCCOC)cc23)c1	inactive		
CS(=O)(=O)CCNCc1ccc(-c2ccc3ncnc(Nc4ccc(OCc5cccc(F)c5)c(Cl)c4)c3c2)o1	inactive		
CC(=O)CC(C)(C)O	inactive		
C/C=C/C(=O)OCC(C)C	inactive		
Cc1ccc2ccccc2n1	inactive		
C/C=C\C/C=C/CCCCCCCCOC(C)=O	inactive		
